The source made the active and inactive calls. Calls follow the shape of the dose curve; as a rule, active = well fitted curve in the direction sought with a large enough effect in the repeat runs; inconclusive = weak or mixed curves; inactive = flat fitted curve, though single readings scatter.
Assay: qHTS assay to test for compound auto fluorescence at 590 nm (red) in HEK293 cells (AID 720679)
Details: red autofluorescence 540/590 nm; series mostly up to 91.3 µM
Text: National Center for Advancing Translational Sciences [NCATS]
NIH Chemical Genomics Center [NCGC]
U.S. Environmental Protection Agency [EPA]
National Institutes of Environmental Health Sciences [NIEHS]
National Toxicology Program [NTP]
U.S. Food and Drug Administration [FDA]
Compound auto fluorescence often interferes with screening of the compound library against various biological targets and signaling pathways. Some of these compounds may have fluorophoric properties. Such properties may interfere with the assay outputs resulting in false positives and/or negatives. To decrease such complications and ensure the compound activities are relevant in terms of biological response, the Tox21 10K compound library was screened for auto fluorescence.
From the fluorophores used as reporter signals in our screening assays, the auto fluorescence equivalencies of compounds against three fluorophores have been evaluated: Triamterene, Fluorescein and Rose Bengal sodium for blue, green and red fluorescence, respectively. The fluorescence intensities were measured using Excitation/Emission wavelengths at 405/460nm, 485/535nm and 540/590nm for blue, green and red labels, respectively. This assay includes the red fluorescence data.
Tox21 Assay Protocol Summary:
2,000 HEK293 cells in 5 uL of culture medium containing 10% dialyzed FBS per well were dispensed into black wall/clear bottom 1536-well plates using a Multidrop Combi Dispenser (Thermo Scientific). The assay plates were incubated for 4-5 hr at 37C to allow cell attachment to the well bottom, followed by the transfer of 23 nL compound or DMSO vehicle by a pintool work station (Kalypsys, San Diego, CA). After the assay plates were incubated overnight at 37C and 5% CO2, fluorescence intensities in the assay plates were measured by an Envision (PerkinElmer, Shelton, CT) plate reader using three labels for measuring blue, green and red fluorescence at […] 460, 535 and 590nm respectively.

Compound | outcome
CCOc1nc(F)cc2nc(S(=O)(=O)Nc3c(Cl)cccc3Cl)nn12 | inactive
CO/N=C(/C(=O)OC)c1ccccc1COc1ccccc1C | inactive
N#Cc1cc(I)c(O)c(I)c1 | inactive
II | inactive
CCC(COC(=O)c1cc(OC)c(OC)c(OC)c1)(c1ccccc1)N(C)C (stereo not given) | inactive
C/C(=C\c1ccccc1)[N+](=O)[O-] | inactive
CC(=O)[C@H]1CC[C@H]2[C@@H]3CC[C@H]4C[C@](C)(O)CC[C@]4(C)[C@H]3CC[C@]12C | inactive
ClP(Cl)(Cl)(Cl)Cl | inactive
C=CC(=O)OCC(C)C | inactive
C=CCN1CC[C@]23c4c5ccc(O)c4O[C@H]2C(=O)CC[C@@]3(O)[C@H]1C5 | inactive
CCOP(=S)(OCC)SCSCC | inactive
Clc1cccc(SC2CCNCC2)n1 | inactive
NS(=O)(=O)C(F)(F)C(F)(F)C(F)(F)C(F)(F)C(F)(F)C(F)(F)C(F)(F)C(F)(F)F | inactive
CC/C(=N\OC/C=C/Cl)C1=C(O)CC(C2CCOCC2)CC1=O (stereo not given) | inactive
CCC(Br)(CC)C(=O)NC(N)=O | inactive
OC(c1ccc(Cl)cc1)(c1ccc(Cl)cc1)c1cccnc1 | inactive
COC(=O)c1cncn1C(C)c1ccccc1 (stereo not given) | inactive
COc1c(C(C)(C)C)cc([N+](=O)[O-])c(C)c1[N+](=O)[O-] | inactive
CN1C(=O)NC(=O)C(C)(C2=CCCCC2)C1=O (stereo not given) | inactive
O=[N+]([O-])c1ccc(F)c([N+](=O)[O-])c1 | inactive

Compound | outcome
CCOP(O)OCC | inactive
CCOP(=S)(OCC)Oc1nc(Cl)c(Cl)cc1Cl | inactive
O=C1C(=O)c2cccc3cccc1c23 | inactive
NCCCNCCCN | inactive
CN(C)c1ccc(N(C)C)cc1 | inactive
CCOP(=S)(Oc1ccc([N+](=O)[O-])cc1)c1ccccc1 (stereo not given) | inactive
CC(C)=CCOc1c2occc2cc2ccc(=O)oc12 | inactive
CC1(C)CCC(Cc2ccc(Cl)cc2)C1(O)Cn1cncn1 (stereo not given) | inactive
O=C(NCc1cccnc1)Nc1ccc([N+](=O)[O-])cc1 | inactive
CCOC(=O)CBr | inactive
CCCCC(CC)COP(=O)(Oc1ccccc1)Oc1ccccc1 (stereo not given) | inactive
O=NN1CCCCCC1 | inactive
O=C1NCN(c2ccccc2)C12CCN(CCCOc1ccc(F)cc1)CC2 | inactive
O=[N+]([O-])C(Br)(CO)CO | inactive
C=CC(=O)OCCCCO | inactive
Cn1sc(Cl)cc1=O | inactive
Cc1ccc(-c2c(Cl)nc(C#N)n2S(=O)(=O)N(C)C)cc1 | inactive
O=C1c2ccccc2C(=O)C1C(=O)C(c1ccccc1)c1ccccc1 | inactive
N#CCC#N | inactive
ClCCCCBr | inactive

Source: PubChem BioAssay (Tox21)
